Laboratory results reported in PubChem BioAssay (Tox21).
Inconclusive results are not listed. Activity calls are given as the source filed them. Unless noted, calls come from the whole dose curve; as a rule, active = well fitted curve in the direction sought with a large enough effect in the repeat runs; inconclusive = weak or mixed curves; inactive = no such curve, though single readings can be large; an effect the other way counts as inactive or inconclusive.

Columns and labels:
[1] = qHTS assay to identify small molecule agonists of the peroxisome proliferator-activated receptor delta (PPARd) signaling pathway - cell viability counter screen (AID 743211); note: nearly all actives have a fitted effect of over 55% in size
Procedure, shortened: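 Following 5 h plating at 37 C and 5% CO2, PPARd UAS-bla HEK293H cells took up test compounds for 17 h. Viability was quantified by luminescence 30 min after CellTiter-Glo addition at room temperature.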

[2] = molecular target: Peroxisome proliferator-activated receptor delta (Homo sapiens) (UniProt Q03181); assay: qHTS assay to identify small molecule agonists of the peroxisome proliferator-activated receptor delta (PPARd) signaling pathway (AID 743212; calls by dose curve)
Chain of Peroxisome proliferator-activated receptor delta (Homo sapiens) (Q03181 whole entry, looked up): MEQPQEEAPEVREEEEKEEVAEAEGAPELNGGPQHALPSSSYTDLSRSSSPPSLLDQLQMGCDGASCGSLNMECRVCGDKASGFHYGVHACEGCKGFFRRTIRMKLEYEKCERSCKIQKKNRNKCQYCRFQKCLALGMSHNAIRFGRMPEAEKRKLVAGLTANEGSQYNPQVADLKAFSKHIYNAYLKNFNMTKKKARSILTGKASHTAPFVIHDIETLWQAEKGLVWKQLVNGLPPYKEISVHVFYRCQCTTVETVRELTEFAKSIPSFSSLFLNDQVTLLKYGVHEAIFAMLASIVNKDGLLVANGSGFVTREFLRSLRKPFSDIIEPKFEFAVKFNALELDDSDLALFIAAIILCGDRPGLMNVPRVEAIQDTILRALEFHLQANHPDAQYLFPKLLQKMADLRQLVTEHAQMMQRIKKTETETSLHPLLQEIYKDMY
Procedure, shortened: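 Steps: seed PPARd-bla HEK293H cells; incubate 5 h, 37 C, 5% CO2; add compounds in DMSO; incubate, 37 C; add LiveBLAzer B/G FRET substrate; hold 2 h at room temperature; measure fluorescence.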

[3] = qHTS assay to identify small molecule antagonists of the peroxisome proliferator-activated receptor delta (PPARd) signaling pathway - cell viability counter screen (AID 743213); note: nearly all actives have a fitted effect of over 50% in size
Procedure, shortened: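 Viability counter-screen, qHTS format: PPARd-bla HEK293H, L165041 300 nM final, 17 h compound exposure at 37 C, CellTiter-Glo luminescence after 30 min RT.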

[4] = qHTS assay to identify small molecule antagonists of the farnesoid-X-receptor (FXR) signaling pathway - cell viability counter screen (AID 743221; active = well fitted cell-killing curve with a large enough effect in the repeat runs, not every such curve was filed as active; note: nearly all actives have a fitted effect of over 50% in size)
Procedure, shortened: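 Compound effects on cell number were measured as CellTiter-Glo luminescence in HEK 293T cells expressing FXR-UAS-bla, after 16 h at 37 C with 50 uM CDCA (final).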

[5] = molecular target: Vitamin D3 receptor (Homo sapiens) (UniProt P11473); assay: qHTS assay to identify small molecule agonists of the vitamin D receptor (VDR) signaling pathway (AID 743222; calls by dose curve)
Chain of Vitamin D3 receptor (Homo sapiens) (P11473 whole entry, looked up): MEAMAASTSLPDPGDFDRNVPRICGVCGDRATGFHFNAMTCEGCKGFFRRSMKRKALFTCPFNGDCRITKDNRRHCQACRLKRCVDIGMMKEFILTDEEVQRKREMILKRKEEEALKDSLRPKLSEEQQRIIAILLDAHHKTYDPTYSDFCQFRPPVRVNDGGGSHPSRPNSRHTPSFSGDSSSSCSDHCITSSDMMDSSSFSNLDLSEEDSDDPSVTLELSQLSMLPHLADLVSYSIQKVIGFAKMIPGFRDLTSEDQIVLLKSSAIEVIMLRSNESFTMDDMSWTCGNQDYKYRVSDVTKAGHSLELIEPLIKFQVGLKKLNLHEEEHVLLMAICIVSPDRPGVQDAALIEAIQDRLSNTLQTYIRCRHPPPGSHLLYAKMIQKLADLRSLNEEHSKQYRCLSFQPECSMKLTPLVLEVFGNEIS
Procedure, shortened: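 Beta-lactamase reporter readout (LiveBLAzer B/G FRET, 2 h RT) in VDR-bla cells after 16 h compound treatment at 37C, 5% CO2; cells pre-incubated 4 h before pin transfer of DMSO solutions.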

[6] = molecular target: Vitamin D3 receptor (Homo sapiens) (UniProt P11473); assay: qHTS assay to identify small molecule antagonists of the vitamin D receptor (VDR) signaling pathway (AID 743223; active = well fitted inhibition curve with a large enough effect in the signal ratio in the repeat runs, not every such curve was filed as active; the % refers to the signal ratio)
Procedure, shortened: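 Beta-lactamase activity in VDR-bla cells is measured by FRET substrate fluorescence (2 h, room temperature) after cells spend 16 h at 37C with test compound and 3 nM final 1alpha,25-dihydroxyvitamin D3.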

[7] = qHTS assay to identify small molecule antagonists of the vitamin D receptor (VDR) signaling pathway - cell viability counter screen (AID 743225); note: nearly all actives have a fitted effect of over 50% in size
Procedure, shortened: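 In this counter screen, VDR-bla HEK 293T cells receive test compound plus 3 nM final calcitriol for 16 h at 37C. Room-temperature steps of 2 h with the beta-lactamase substrate, then 30 min with CellTiter-Glo, precede the luminescence read.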

[8] = qHTS assay to identify small molecule agonists of the NFkB signaling pathway (AID 1159509; active = well fitted curve in the direction sought with a large enough effect in the signal ratio in the repeat runs, not every such curve was filed as active; the % refers to the signal ratio; note: series mostly up to about 61 µM)
Procedure, shortened: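 Beta-lactamase reporter assay run in quantitative high-throughput format on an NF-kB-responsive ME-180 line, with 5 hr compound treatment and a FRET-based blue/green fluorescence readout.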

[9] = qHTS assay to identify small molecule agonists of the NFkB signaling pathway - cell viability counter screen (AID 1159515; calls by dose curve; note: series mostly up to about 61 µM; nearly all actives have a fitted effect of over 55% in size)
Procedure, shortened: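 ME-180 NFkB-bla cells, 2,000/well; overnight attach; compound 5 hr, 37 C/5% CO2; LiveBLAzer substrate 1.5 hr RT; then CellTiter-Glo in same wells, 30 min RT, luminescence read.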

[10] = qHTS assay to identify small molecule agonists of the endoplasmic reticulum stress response signaling pathway (AID 1159516; active = well fitted activation curve with a large enough effect in the signal ratio in the repeat runs, not every such curve was filed as active; the % refers to the signal ratio)
Procedure, shortened: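 HeLa ESRE-bla reporter line; cpd 5 h, 37 C/5% CO2; LiveBLAzer B/G FRET substrate 2 h RT; ex 405, em 460/530 nm.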

[11] = qHTS assay to identify small molecule agonists of the endoplasmic reticulum stress response signaling pathway - cell viability counter screen (AID 1159517; calls by dose curve;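 note: HeLa cells carrying an ER stress response element beta-lactamase reporter; series mostly up to about 61 µM; nearly all actives have a fitted effect of over 50% in size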)
Procedure, shortened: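 After overnight attachment, ESRE-bla HeLa cells were treated with Tox21 library compounds for 5 hr. CellTiter-Glo luminescence, read 30 min post-addition at room temperature, reported viability.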

[12] = qHTS assay to identify small molecule antagonists of the retinoid-related orphan receptor gamma (ROR-gamma) signaling pathway - cell viability counter screen (AID 1159520); note: nearly all actives have a fitted effect of over 50% in size
Procedure, shortened: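 Cytotoxicity was read from cellular ATP (CellTiter-Glo luminescence) after 16 hr at 37 C with 1 uM doxycycline induction. The inducer was added 2 hr after compound transfer to Tet-on ROR gamma CHO cells.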

[13] = molecular target: Nuclear receptor ROR-gamma (Homo sapiens) (UniProt P51449); assay: qHTS assay to identify small molecule antagonists of the retinoid-related orphan receptor gamma (ROR-gamma) signaling pathway (AID 1159521; note: nearly all actives have a fitted effect of over 50% in size; note: potency is the fitted concentration of half-maximal effect)
Procedure, shortened: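 Screening format: cell-based luciferase reporter in CHO cells with doxycycline-inducible RORγ. Compound pre-exposure lasts 2 h, doxycycline is 1 uM final, induction runs 16 h at 37 C, and ONE-Glo luminescence is read.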

[14] = qHTS assay to identify small molecule agonists of the AP-1 signaling pathway - cell viability counter screen (AID 1159525; calls by dose curve; note: nearly all actives have a fitted effect of over 55% in size)
Procedure, shortened: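 Intracellular ATP by Cell Titer Glo luminescence (30 min, RT) in the same ME-180 AP-1-bla wells after the 5 h compound exposure at 37 °C. Normalised to tetra n-octyl ammonium bromide and DMSO controls.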

[15] = qHTS assay to identify small molecule agonists of the AP-1 signaling pathway (AID 1159526; calls by dose curve)
[16] = molecular target: Peroxisome proliferator-activated receptor delta (Homo sapiens) (UniProt Q03181); assay: qHTS assay to identify small molecule antagonists of the peroxisome proliferator-activated receptor delta (PPARd) signaling pathway (AID 743215; active = well fitted inhibition curve with a large enough effect in the signal ratio in the repeat runs, not every such curve was filed as active; the % refers to the signal ratio;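 note: cells stimulated with agonist L165041 at 300 nM final during compound exposure; series mostly up to about 62 µM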)
Procedure, shortened: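 HEK293H GeneBLAzer PPARd UAS-bla reporter cells; cpd + L165041 300 nM final, 17 h 37 C; LiveBLAzer B/G FRET substrate 2 h RT; fluorescence intensity read-out. Antagonist mode.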

[17] = molecular target: Bile acid receptor (Homo sapiens) (UniProt Q96RI1); assay: qHTS assay to identify small molecule antagonists of the farnesoid-X-receptor (FXR) signaling pathway (AID 743217; active = well fitted inhibition curve with a large enough effect in the signal ratio in the repeat runs, not every such curve was filed as active; the % refers to the signal ratio)
Chain of Bile acid receptor (Homo sapiens) (Q96RI1 whole entry, looked up): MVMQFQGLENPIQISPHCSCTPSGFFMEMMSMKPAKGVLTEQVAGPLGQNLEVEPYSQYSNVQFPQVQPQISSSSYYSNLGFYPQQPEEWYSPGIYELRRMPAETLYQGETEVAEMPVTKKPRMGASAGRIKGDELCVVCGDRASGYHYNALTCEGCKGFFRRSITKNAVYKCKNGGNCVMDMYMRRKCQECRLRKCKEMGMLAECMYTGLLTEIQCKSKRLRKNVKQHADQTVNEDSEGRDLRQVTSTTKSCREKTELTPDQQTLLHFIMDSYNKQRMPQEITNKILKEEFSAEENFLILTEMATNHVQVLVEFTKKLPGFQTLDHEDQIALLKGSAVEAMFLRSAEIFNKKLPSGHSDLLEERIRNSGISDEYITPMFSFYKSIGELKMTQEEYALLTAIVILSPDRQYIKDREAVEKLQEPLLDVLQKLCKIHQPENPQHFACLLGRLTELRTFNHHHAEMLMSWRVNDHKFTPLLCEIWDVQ
Procedure, shortened: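 Read-out: beta-lactamase FRET fluorescence (LiveBLAzer B/G substrate, 2 h, room temperature) in GeneBLAzer FXR-UAS-bla HEK 293T cells. Compounds were co-dosed with 50 uM chenodeoxycholic acid (final) and incubated 16 h at 37 °C.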

[18] = qHTS assay to identify small molecule agonists of the farnesoid-X-receptor (FXR) signaling pathway - cell viability counter screen (AID 743218); note: nearly all actives have a fitted effect of over 45% in size
Procedure, shortened: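 Luminescence from CellTiter-Glo, read after 30 min at RT, reports viability of GeneBLAzer FXR-UAS-bla HEK 293T cells treated 16 h with compounds in the wells used for the beta-lactamase reporter.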

[19] = molecular target: Bile acid receptor (Homo sapiens) (UniProt Q96RI1); assay: qHTS assay to identify small molecule agonists of the farnesoid-X-receptor (FXR) signaling pathway (AID 743220; active = well fitted activation curve with a large enough effect in the signal ratio in the repeat runs, not every such curve was filed as active; the % refers to the signal ratio)
Procedure, shortened: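 FXR-UAS-bla HEK 293T cells carrying a UAS-driven beta-lactamase reporter were plated for 5 h at 37C/5% CO2, then exposed to DMSO-dissolved Tox21 10K compounds for 16 h at 37C. A LiveBLAzer B/G FRET substrate was loaded for 2 h at room temperature before fluorescence reading.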

[20] = qHTS assay to identify small molecule agonists of the vitamin D receptor (VDR) signaling pathway - cell viability counter screen (AID 743224)
Procedure, shortened: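 Cytotoxicity counter screen: VDR-bla cells, 16 h compound exposure at 37C, 5% CO2; CellTiter-Glo luminescence, 30 min RT, same wells as bla read.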

Measured: Potency

O=c1oc2ccccc2c(O)c1C1CCCc2ccccc21 (stereo unspecified)
active: [13] 48.6 µM
not listed: [16] | [17] | [18] | [19] | [20]
inactive: all other assays above

CCCSC(=O)Cl
inactive: all assays above

C[C@]12CC[C@H]3[C@@H](CCC4=CC(=O)CC[C@@]43C)[C@@H]1CC[C@@H]2C(=O)O
not listed: [6] | [16] | [18]
inactive: all other assays above

COc1cc(OC)nc(NC(=O)NS(=O)(=O)c2ncccc2C(=O)N(C)C)n1
not listed: [16] | [17] | [18] | [19]
inactive: all other assays above

CC(=O)CC(c1ccc(Cl)cc1)c1c(O)c2ccccc2oc1=O (stereo unspecified)
not listed: [6] | [17] | [19]
inactive: all other assays above

CNC(=O)O/N=C(\C)SC
not listed: [17] | [19] | [20]
inactive: all other assays above

O=C1CN=C(c2ccccc2)c2cc([N+](=O)[O-])ccc2N1
not listed: [3] | [16] | [17] | [19] | [20]
inactive: all other assays above

CCC#N
not listed: [3] | [5] | [16] | [20]
inactive: all other assays above

O=NN1CCN(N=O)CC1
not listed: [2] | [16]
inactive: all other assays above

N#Cc1c(Cl)cccc1Cl
not listed: [5] | [6] | [16] | [17] | [18] | [19]
inactive: all other assays above

C[C@]1(O)CC[C@H]2[C@@H]3CCC4=CC(=O)CC[C@]4(C)[C@@]3(F)[C@@H](O)C[C@@]21C
not listed: [3] | [5] | [6] | [16] | [18]
inactive: all other assays above

CCC(=O)c1ccccc1
not listed: [3]
inactive: all other assays above

NC1=NC(=O)C(c2ccccc2)O1 (stereo unspecified)
not listed: [3] | [6] | [16]
inactive: all other assays above

CC(=O)C(Cl)Cl
not listed: [3] | [5] | [6] | [20]
inactive: all other assays above

COC(=O)C(c1ccccc1)C1CCCCN1 (stereo unspecified)
not listed: [2] | [4] | [16]
inactive: all other assays above

O=[N+]([O-])c1cc(Cl)c(Cl)c(Cl)c1
not listed: [3] | [18]
inactive: all other assays above

O=[N+]([O-])c1cccc2c([N+](=O)[O-])cccc12
not listed: [3] | [5] | [6] | [16] | [17] | [19]
inactive: all other assays above
